From PubChem BioAssay (NCATS)
Results filed as inconclusive are left out. The source made the active and inactive calls. Calls come from the whole dose curve; as a rule, active = well fitted inhibition curve with a large enough effect; inconclusive = small, poorly fitted or top-dose-only effect; inactive = no such curve, though single readings can be large or run the other way.

Assay: qHTS for Inhibitors of the Aldehyde Dehydrogenase Family (ALDH1A2, ALDH1A3, ALDH2, ALDH3A1) (AID 2061307); note: nearly all actives have a fitted effect of over 50% in size; for Potency: test system not described further here
Settings: ALDH inhibition qHTS; series mostly up to 50.3 µM
Potency is the fitted concentration of half-maximal effect.

Row | SMILES | Potency
1 | COCCCn1c(SCC(=O)Nc2ccc(C(N)=O)cc2)nnc1-c1ccc(Cl)cc1 | 2.24 µM (active)
2 | C[S+](=O)([O-])c1ccc(-c2nnc3ccc(C(=O)NCCc4ccccc4F)cn23)cc1 | inactive
3 | O=C(CSc1n[nH]c2nc3ccccc3n12)Nc1cc(C(F)(F)F)ccc1Cl | 15.8 µM (active)
4 | COc1ccccc1CNc1ccc(N2CCCCC2)cc1 | 2.52 µM (active)
